The text below walks through data of PubChem BioAssay AID1626 (SRMLSC, 2009).

Out of some 220,000 compounds screened, about 2,000 (0.91%) were called active. Inconclusive results (about 2%) are left out. Rule as the data show it: inconclusive = inhibition above about 80% without an active follow-up result; inactive = below that; test concentration not stated here. Not all results are given here. Results with a measured potency or affinity are listed apart.

This experiment is described as follows: M. tuberculosis H37Rv growth inhibitors, H37Rv strain (AID 1626).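 Also: bacteria incubated seven days before Alamar blue readout; 0% = bacteria only wells and 100% = bacteria with antibiotic wells.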 The conditions noted are these: active compounds read high, concentration not given here.
On to `O=C(Nc1ccccc1)N(Cc1ccccc1)Cc1ccccc1`, for which the inhibition was 9.83% (inactive).
Turning to `C=CCNC(=O)Nc1cc(Cl)ccc1OC`, the inhibition was -2.63% (inactive).
With `CC(=O)c1cccc(OCC(=O)c2cc(C)n(-c3cc(C)on3)c2C)c1`, the inhibition is 17.2% (inactive).
For `Cc1cc(C(=O)COc2ccc3ccc(=O)oc3c2)c(C)n1C`, the inhibition was -5.12% (inactive).
The result for `Cc1ccc2occ(C3N[C@H](C(=O)O)CS3)c(=O)c2c1` (some centres undefined) reads -2.55% (inactive); that for `COc1ccc(NS(=O)(=O)c2ccc3nc(COc4ccc(C#N)cc4)[nH]c3c2)cc1`, 12.1% (inactive); that for `COc1ccc(NS(=O)(=O)c2ccc3nc(COc4ccc5ccccc5c4)[nH]c3c2)cc1`, 15.1% (inactive).
Take `CC(=O)c1c(C)nn(CC(O)Cn2c3c(c4cc(C)ccc42)CCCC3=O)c1C` (centres undefined): the inhibition was 7.8% (inactive).
The same measure for `COc1ccc(-n2nnc3c(=O)n(CC(=O)N4CCC(Cc5ccccc5)CC4)cnc32)cc1`: -2.81% (inactive); for `COc1cccc(-n2nnc3c(=O)n(CC(=O)N4CCC(Cc5ccccc5)CC4)cnc32)c1`: 2.62% (inactive).
`O=C1[C@@H]2[C@@H]3C[C@@H]([C@H]4ON=C(c5ccc(OCc6ccccc6)cc5)[C@@H]34)[C@@H]2C(=O)N1c1ccc2c(c1)OCO2`: the inhibition is 0.02% (inactive).
On to `O=C(Nc1ccc(-c2cnco2)cc1)c1ccccc1`, for which the inhibition is 3.05% (inactive).
`O=C(Nc1ccc(-c2cnco2)cc1)c1ccc(Cl)cc1`: the inhibition is -6.64% (inactive).
Consider `Cc1cc(C(C)(C)C)ccc1OCCn1ccnc1`, for which the inhibition was -6.1% (inactive).
The same measure for `O=C(Cc1ccccc1)N/N=C/c1ccccc1Cl`: 7.74% (inactive); for `Cc1cccc(-c2noc(CCC(=O)Nc3ccc(C(N)=O)cc3)n2)c1`: 0.33% (inactive); for `CC(C)CNC(=O)CCc1nc(-c2ccccc2)no1`: -9.52% (inactive).
Consider `Cc1cccc(-c2noc(CCCC(=O)Nc3ccc(C(N)=O)cc3)n2)c1`, for which the inhibition is 0.64% (inactive).
The result for `COc1ccc(-c2noc(CCCC(=O)Nc3ccc(C(N)=O)cc3)n2)cc1` reads -9.14% (inactive); that for `Cc1cccc(-c2noc(CCC(=O)Nc3ccccc3)n2)c1`, 1.97% (inactive); that for `Cc1ccc(-c2noc(CCC(=O)Nc3ccccc3C)n2)cc1`, 13.8% (inactive).
Turning to `CCOC(=O)c1cccc(NC(=O)CCc2nc(-c3ccccc3F)no2)c1`, the inhibition is 66.8% (inactive).
Turning to `O=C(O)CCc1nc(-c2ccc(Cl)cc2)no1`, the inhibition is -0.01% (inactive).
For the molecule `O=C(CCc1ccccc1)NCCc1nc2ccccc2[nH]1`, the inhibition was -3.29% (inactive).
The same measure for `CCN(c1ccccc1)S(=O)(=O)c1ccc(Cl)c(NC(=O)CN2C(=O)NC3(CCCC3)C2=O)c1`: -9.72% (inactive).
Consider `CCC(C)(C(=O)NC1CCCC1)N(C)C(=O)c1ccccn1` (centres undefined), for which the inhibition is -3.46% (inactive).
Consider `COc1ccc2c(CC(=O)OCC(=O)c3ccccc3OC)coc2c1`, for which the inhibition was 3.25% (inactive).
In the case of `O=C(CN1CCCCCCC1)Nc1ccc(Cl)cc1Cl`, the inhibition was -1.9% (inactive).
Consider `CC1=NN(c2ccccc2)C(=O)/C1=C\c1sccc1C`, for which the inhibition was -4.07% (inactive).
Turning to `COC(=O)c1ccc(/C=N/OCC(=O)NCc2ccc(F)cc2)cc1`, the inhibition was 6.23% (inactive).
The same measure for `CC(C)CC1NC2(C(=O)N(C)c3ccccc32)C2C(=O)N(C(C)C)C(=O)C12` (centres undefined): 0.86% (inactive).
`N#Cc1c(-c2ccccc2)nc2n(-c3ccccc3)nc(C(=O)Nc3ccccc3)n2c1=O`: the inhibition was 8.32% (inactive).
`N#Cc1ccccc1CSc1nnc(Cc2ccccc2)o1`: the inhibition is 0.34% (inactive).
The same measure for `CC(C)=Cc1c(O)nc2ccccn2c1=O`: -3.05% (inactive); for `Cc1c(NC(=O)CSCc2ccc(Br)cc2)c(=O)n(-c2ccccc2)n1C`: -6.02% (inactive).
As to `COc1ccccc1-c1noc(CCC(=O)Nc2ccccc2Cl)n1`, the inhibition was -5.64% (inactive).
In the case of `Cc1ccc(-c2noc(CCC(=O)Nc3ccc(C)cn3)n2)cc1`, the inhibition was 25.6% (inactive).
The same measure for `CCc1ccccc1NC(=O)CCc1nc(-c2ccc(C)cc2)no1`: -5.75% (inactive); for `NC(=O)c1ccc(NC(=O)CCCc2nc(-c3ccccc3Cl)no2)cc1`: -1.91% (inactive).
Take `O=C(/C=C/c1ccco1)N(Cc1cccc(Br)c1)C1CCS(=O)(=O)C1` (centres undefined): the inhibition was -13.6% (inactive).
The result for `Cc1ccc(NC(=O)c2ccc(N3CCOCC3)c([N+](=O)[O-])c2)cc1S(=O)(=O)N1CCOCC1` reads 5.87% (inactive); that for `COc1cc(CNCC(C)C)cc(Br)c1OCC(=O)Nc1ccccc1`, 0.75% (inactive).
The result for `CCN(CC)CCNCc1cc(Cl)c(OCC(=O)Nc2ccccc2)c(OC)c1` reads 7.36% (inactive).
Take `O=C(Cn1c2[n+](c3ccccc31)CC(O)CS2)c1ccccc1` (centres undefined): the inhibition was -6.67% (inactive).
Take `CCC(=O)N1CCN(c2ccc(OC)cc2[N+](=O)[O-])CC1`: the inhibition was -1.32% (inactive).
In the case of `NS(=O)(=O)c1ccc(-c2ccc(/C=C3\SC(=S)N(C4CCS(=O)(=O)C4)C3=O)o2)cc1` (centres undefined), the inhibition was -2.38% (inactive).
Regarding `NS(=O)(=O)c1ccc(-c2ccc(C=NC3CCS(=O)(=O)C3)o2)cc1` (centres undefined), the inhibition was -11.7% (inactive).
The same measure for `CC(C)Cn1c(N)c(C(=O)COC(=O)c2ccc(F)cc2)c(=O)n(C)c1=O`: 6.86% (inactive); for `CN(C)c1nc(N)nc(CSc2nnnn2-c2ccc(F)cc2)n1`: -2.97% (inactive).
The result for `CCCOc1ccc(OC(=O)c2ccc(Br)o2)cc1` reads 3.47% (inactive); that for `CC(=O)c1ccc(OC(=O)c2ccc(Br)o2)cc1`, -1.59% (inactive); that for `CCC(=O)Nc1nc2ccccc2n1CCN(CC)CC`, -1.49% (inactive).
As to `CC(=O)NCCc1nc2ccccc2n1Cc1ccc(Cl)cc1`, the inhibition was -2.45% (inactive).
The same measure for `CCC(=O)Nc1nonc1-c1nc2ccccc2n1Cc1ccccc1`: 22.2% (inactive).
Consider `CCC(=O)NCCc1nc2ccccc2n1Cc1ccccc1`, for which the inhibition was -11.3% (inactive).
Consider `CCC(=O)NCCc1nc2ccccc2n1Cc1ccc(C)cc1`, for which the inhibition was -3.53% (inactive).
The result for `CCC(=O)Nc1nc2ccccc2n1CCN(C)C` reads 0.79% (inactive); that for `NCCNC(=O)Cc1cccc(NC(=O)Cc2ccc(Nc3ncnc4c3ncn4[C@@H]3O[C@H](CO)[C@@H](O)[C@H]3O)cc2)c1`, 10.9% (inactive); that for `COc1ccc(C(=O)c2ccc3oc(-c4ccc(OC)cc4)c(C#CCCO)c3c2)cc1`, 6.95% (inactive).
